This is part of a sample that, as a whole, favours compounds with a hit. Of some 83,000 tested, about 20% had one in any assay.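 Activity criterion: percent growth below 10, measured after cells in 96-well plates were exposed to a single compound concentration for 48 hours.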
How the values were obtained:
Assay in all cases: NCI-60 one-dose screen, 48 h (100 = growth as untreated, 0 = no growth, -100 = all killed)
Details in all cases: 10 µM unless noted
[1] = tested on: DU-145 prostate
[2] = tested on: K-562 leukemia
[3] = tested on: MALME-3M melanoma
[4] = tested on: MDA-MB-231 breast
[5] = tested on: RXF 393 renal
[6] = tested on: SF-268 CNS
[7] = tested on: SF-295 CNS
[8] = tested on: SF-539 CNS
[9] = tested on: UACC-257 melanoma
[10] = tested on: M14 melanoma
[11] = tested on: HCT-15 colon
[12] = tested on: HT29 colon
[13] = tested on: SNB-75 CNS
[14] = tested on: SNB-19 CNS
[15] = tested on: U251 CNS
[16] = tested on: PC-3 prostate
[17] = tested on: SK-MEL-5 melanoma
[18] = tested on: UACC-62 melanoma
[19] = tested on: LOX IMVI melanoma
[20] = tested on: SK-MEL-28 melanoma

Measured: growth

N#Cc1c(-c2ccc(Cl)cc2)c(C#N)c2c(C#N)c(N)nn2c1N
inactive: [1] 84% | [2] 89.3% | [3] 106% | [4] 71.3% | [5] 79.7% | [6] 83.7% | [7] 83.3% | [8] 78% | [9] 89.2% | [10] 103% | [11] 88.2% | [12] 83.3% | [13] 74.8% | [14] 88.2% | [15] 87.9% | [16] 65.2% | [17] 87.9% | [18] 72.9% | [19] 76.6% | [20] 99.3%

N#Cc1c(-c2ccccc2)[nH]c2ncc(-c3ccccc3)n2c1=O
inactive: [1] 99.7% | [2] 98.7% | [3] 91.5% | [4] 76.3% | [5] 102% | [6] 91.7% | [7] 78.2% | [8] 89.9% | [9] 94% | [10] 91.3% | [11] 93.5% | [12] 106% | [13] 78.8% | [14] 105% | [15] 93.1% | [16] 74.6% | [17] 87.7% | [18] 87.8% | [19] 86.8% | [20] 102%

Cn1ccnc1C(=O)/C=C/c1ccc(CC(=O)Nc2cc(C(F)(F)F)cc(C(F)(F)F)c2)cc1
inactive: [1] 73.4% | [2] 61.6% | [3] 77.9% | [4] 78.1% | [5] 56.2% | [6] 64.9% | [7] 84.3% | [8] 67.1% | [9] 72.8% | [10] 80.5% | [11] 53% | [12] 66.4% | [13] 58.3% | [14] 67.1% | [15] 40.8% | [16] 55.9% | [17] 76.5% | [18] 67.5% | [19] 56.5% | [20] 91.2%

CCOC(=O)C1=C(c2ccccc2)N=C2SC=C(c3ccc(Cl)cc3)N2C1c1ccc(Cl)cc1 (stereo not given)
inactive: [1] 87.7% | [2] 73.8% | [3] 87.2% | [4] 74.2% | [5] 72% | [6] 78.8% | [7] 88.9% | [8] 92.8% | [9] 64.9% | [10] 82.8% | [11] 77.6% | [12] 83% | [13] 84.7% | [14] 82.8% | [15] 80.9% | [16] 41.3% | [17] 54.7% | [18] 66.4% | [19] 88.3% | [20] 95.8%

CNc1nnc2n(-c3ccccc3)c(=O)c3cnn(-c4ccccc4)c3n12
inactive: [1] 102% | [2] 85.7% | [3] 131% | [4] 103% | [5] 98.2% | [6] 96.1% | [7] 78.8% | [8] 83.5% | [9] 95.7% | [10] 79.1% | [11] 76.2% | [12] 51.3% | [13] 73.1% | [14] 110% | [15] 71.4% | [16] 62.7% | [17] 100% | [18] 95.4% | [19] 82.6% | [20] 103%

O=C(Nc1cccc2ccccc12)NC1CC1
inactive: [1] 141% | [2] 107% | [3] 123% | [4] 113% | [5] 107% | [6] 120% | [7] 116% | [8] 122% | [9] 106% | [10] 103% | [11] 112% | [12] 114% | [13] 83.6% | [14] 107% | [15] 101% | [16] 97.4% | [17] 103% | [18] 99.8% | [19] 101% | [20] 105%

NS(=O)(=O)c1ccccc1NC(=O)Nc1nc2ccccc2s1
inactive: [1] 106% | [2] 97.5% | [3] 91.9% | [4] 97% | [5] 98.4% | [6] 98.1% | [7] 94.6% | [8] 95.8% | [9] 102% | [10] 93.5% | [11] 100% | [12] 98.2% | [13] 86.9% | [14] 98% | [15] 99.1% | [16] 97.8% | [17] 99.8% | [18] 101% | [19] 91.8% | [20] 103%

Source: PubChem BioAssay (NCI)
